# Laboratory results taken from the supplement of paper PMC6555819.
# What was measured:
# Assay in all cases: PBM binding z-score (relative to random genomic background probes); higher = stronger binding; sequences stand for … in GC…GCGATTGACAGCGTAGAATGAAGG
# [1] = test system: FXR:RXRa (NR concentration 270 nM, RXRa partner concentration 90 nM)
# Method in brief: (§1)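 Ligand-free nuclear receptor dimers were bound for 1 h to custom Agilent 4×180K protein-binding microarrays. Detection used antibodies against each partner (one per run). Binding z-scores rest on regression-normalized fluorescence, with random background probes as the reference.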
# [2] = test system: LXRa:RXRa (NR concentration 270 nM, RXRa partner concentration 90 nM)
# Method in brief: as §1
# [3] = test system: LXRa homodimer (NR concentration 270 nM)
# Method in brief: as §1
# [4] = test system: LXRb:RXRa (NR concentration 270 nM, RXRa partner concentration 90 nM)
# Method in brief: as §1
# [5] = test system: LXRb homodimer (NR concentration 270 nM)
# Method in brief: as §1
# [6] = test system: PPARa:RXRa (NR concentration 270 nM, RXRa partner concentration 90 nM)
# Method in brief: as §1
# [7] = test system: PPARg:RXRa (NR concentration 180 nM, RXRa partner concentration 90 nM)
# Method in brief: as §1
# [8] = test system: PPARg:RXRa 270nM:90nM, anti-RXR (NR concentration 270 nM, RXRa partner concentration 90 nM)
# Method in brief: as §1
# [9] = test system: PPARg:RXRa 30nM:10nM, anti-RXR (NR concentration 30 nM, RXRa partner concentration 10 nM)
# Method in brief: as §1
# [10] = test system: PPARg:RXRa 90nM:30nM, anti-RXR (NR concentration 90 nM, RXRa partner concentration 30 nM)
# Method in brief: as §1
# [11] = test system: PPARg:RXRa DBDmut IVT, anti-RXR (DBD mutation: RXRa K156A/R161A, NR concentration 270 nM, RXRa partner concentration 90 nM)
# Method in brief: as §1
# [12] = test system: PPARg:RXRa IVT, anti-PPARg (NR concentration 270 nM, RXRa partner concentration 90 nM)
# Method in brief: as §1
# [13] = test system: PPARg DBDmut:RXRa IVT, anti-PPARg (DBD mutation: PPARg1 K132A/R137A, NR concentration 270 nM, RXRa partner concentration 90 nM)
# Method in brief: as §1
# [14] = test system: PPARg DBDmut IVT, anti-PPARg (DBD mutation: PPARg1 K132A/R137A, NR concentration 270 nM)
# Method in brief: as §1
# [15] = test system: PPARg homodimer (NR concentration 180 nM)
# Method in brief: as §1
# [16] = test system: PXR:RXRa (NR concentration 270 nM, RXRa partner concentration 90 nM)
# Method in brief: as §1
# [17] = test system: PXR homodimer (NR concentration 270 nM)
# Method in brief: as §1
# [18] = test system: RARa:RXR (NR concentration 270 nM, RXRa partner concentration 90 nM)
# Method in brief: as §1
# [19] = test system: RARa homodimer (NR concentration 270 nM)
# Method in brief: as §1
# [20] = test system: RARb:RXRa (NR concentration 270 nM, RXRa partner concentration 90 nM)
# Method in brief: as §1
Sequence,PBM binding z-score [1],PBM binding z-score [2],PBM binding z-score [3],PBM binding z-score [4],PBM binding z-score [5],PBM binding z-score [6],PBM binding z-score [7],PBM binding z-score [8],PBM binding z-score [9],PBM binding z-score [10],PBM binding z-score [11],PBM binding z-score [12],PBM binding z-score [13],PBM binding z-score [14],PBM binding z-score [15],PBM binding z-score [16],PBM binding z-score [17],PBM binding z-score [18],PBM binding z-score [19],PBM binding z-score [20]
AGAACGACGGCAATGAGTTGATAGCACGGGTGGC,-0.823,-0.86,-0.973,-1.01,-0.907,-0.728,0.71,-0.672,-0.309,-0.536,-0.438,-0.402,-0.484,-0.862,-0.865,-0.631,-0.242,-0.819,-0.419,-0.448
CCTCGGAGGACAACAGAAGGTCAGAGCTGCCAGA,0.854,1.74,0.922,1.14,-0.67,1.78,0.435,0.249,-0.533,-0.218,0.129,0.0477,-0.565,-1.32,1.42,1.43,-0.04,1.95,0.344,3.02
ACTATTAGTTGCGACGAGGGCAACCGATAGGTTG,0.025,-0.176,-0.51,-0.131,-0.0376,0.201,0.576,0.00262,-0.168,0.0381,-0.375,0.286,0.385,0.517,0.166,0.401,-0.0266,0.277,0.0553,0.852
CGGACTGGGGCATAAGGTTACCATAAGCCAGCCC,0.339,2.09,-0.514,1.11,-0.487,2.78,4.19,4.81,2.94,4.56,4.08,5.2,1.2,1.32,1.19,0.635,-0.0559,1.48,-0.515,1.78
TCTGCTAAGTCAGTTGGTCAGCTAACGAGCTGCC,-0.309,-0.429,-0.729,-0.89,-0.474,-0.235,-1.04,0.263,1.09,0.712,0.523,0.0659,-0.684,-0.363,-1.05,-0.607,-0.707,-0.273,-1.36,0.0945
GCATATGGGTAATACAAGGTGAAAGTCCGATTGT,0.428,1.27,0.16,0.226,-0.552,1.46,0.928,1.03,0.412,0.777,3.34,2.47,0.702,0.516,0.3,0.344,0.0703,1.08,0.617,0.416
CCTAGTTGGTCAAGGTGACACACGCTATAGGTAC,0.697,0.276,0.273,0.592,0.0749,1.33,1.71,1.93,0.466,1.32,1.63,3.11,0.179,0.257,1.46,0.478,0.557,1.28,1.57,1.86
TAACCAAGGTGAAAGGTCGTTGATGCACGCCTTG,3.72,3.34,0.422,2.69,0.0179,5.18,8.43,8.06,8.2,8.96,2.51,4.83,0.621,0.876,2.72,4.25,0.689,6.11,0.504,3.15
TCATATAGGTAAAAGGTGAAAGCCGGTGTGGTAA,1.71,2.07,0.0111,1.77,-0.0293,5.73,8.8,8.59,8.83,9.1,5.44,4.98,0.678,1.17,1.42,1.58,0.293,2.92,0.942,1.95
AATACAGGGTCATCGTAGGCCAAAGTACGCACAG,7.45,6.92,3.34,5.36,1.6,6.04,6.83,5.96,2.67,4.78,2.81,4.06,3.81,2.62,3.47,5.59,1.03,5.27,1.3,4.29
ATCTCTAGGTAACAAGTTCAATGAAAGAGAGGAC,1.38,1.5,1.01,1.42,1.28,2.44,2.44,2.87,1.22,2.61,3.6,3.31,1.41,1.75,1.45,2.68,3.18,1.75,1.83,2.18
CCAGACAGGTGAGAAAGTAACTCAGCCTCGATTA,-0.0524,0.0409,0.0347,0.0309,-0.167,0.206,0.1,-0.203,-0.427,-0.273,0.811,0.252,-0.222,-0.131,0.452,-0.35,0.307,0.117,0.86,0.141
CGTCCAAGGTCATAGGAAGTCAGTGAAGACAGAT,6.83,5.5,1.21,3.9,0.55,5.43,4.4,4.99,1.57,3.64,3.11,3.4,0.667,-0.147,2.75,3.99,0.915,4.28,0.466,4.81
TGAATGAGGTTATAAGATCAGGGTACGTTGCAAA,1.46,1.39,0.0526,1.44,0.315,2.72,1.53,1.96,0.789,1.23,0.889,1.69,1.22,0.612,0.135,1.17,0.33,1.74,0.229,1.27
